# According to PubChem BioAssay (NCATS):
# Inconclusive results are not listed. Active and inactive are the calls of the source. Unless noted, calls follow the shape of the dose curve; as a rule, active = well fitted curve in the direction sought with a large enough effect; inconclusive = small, poorly fitted or top-dose-only effect, or another doubt; inactive = no such curve, though single readings can be large; an effect the other way counts as inactive or inconclusive.
# Experiments:
# [1] = qHTS Assay for Lipid Storage Modulators (AID 1519; calls by dose curve; as to activity change, negative = inhibition: % is scaled to controls: 0 for no effect and ±100 for the full control effect); details: Drosophila S3 cells, BODIPY lipid droplet/cell ratio, laser cytometry, cells loaded with oleic acid; for activity change, negative = inhibition: at 57.5 µM (top of the series)
# Outline: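 Cells seeded at 5,000 per well were treated with compounds over a concentration series and loaded with oleic acid (400 uM, as added). Lipid droplet fluorescence (488 nm excitation, 500-530 nm channel) was read by laser-scanning cytometry and normalized to 20 uM Triacsin C.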
# [2] = molecular target: Ubiquitin carboxyl-terminal hydrolase 1 (Homo sapiens) (UniProt O94782); experiment: Inhibitors of USP1/UAF1: Pilot qHTS (AID 504865);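 also: rhodamine fluorescence freed from ubiquitin-rhodamine substrate followed over time; top concentration of the series differs between compounds; % is scaled to controls: 0 for no effect and ±100 for the full control effect; nearly all actives have a fitted effect of over 35% in size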
# Sequence of Ubiquitin carboxyl-terminal hydrolase 1 (Homo sapiens) (O94782 whole entry, looked up): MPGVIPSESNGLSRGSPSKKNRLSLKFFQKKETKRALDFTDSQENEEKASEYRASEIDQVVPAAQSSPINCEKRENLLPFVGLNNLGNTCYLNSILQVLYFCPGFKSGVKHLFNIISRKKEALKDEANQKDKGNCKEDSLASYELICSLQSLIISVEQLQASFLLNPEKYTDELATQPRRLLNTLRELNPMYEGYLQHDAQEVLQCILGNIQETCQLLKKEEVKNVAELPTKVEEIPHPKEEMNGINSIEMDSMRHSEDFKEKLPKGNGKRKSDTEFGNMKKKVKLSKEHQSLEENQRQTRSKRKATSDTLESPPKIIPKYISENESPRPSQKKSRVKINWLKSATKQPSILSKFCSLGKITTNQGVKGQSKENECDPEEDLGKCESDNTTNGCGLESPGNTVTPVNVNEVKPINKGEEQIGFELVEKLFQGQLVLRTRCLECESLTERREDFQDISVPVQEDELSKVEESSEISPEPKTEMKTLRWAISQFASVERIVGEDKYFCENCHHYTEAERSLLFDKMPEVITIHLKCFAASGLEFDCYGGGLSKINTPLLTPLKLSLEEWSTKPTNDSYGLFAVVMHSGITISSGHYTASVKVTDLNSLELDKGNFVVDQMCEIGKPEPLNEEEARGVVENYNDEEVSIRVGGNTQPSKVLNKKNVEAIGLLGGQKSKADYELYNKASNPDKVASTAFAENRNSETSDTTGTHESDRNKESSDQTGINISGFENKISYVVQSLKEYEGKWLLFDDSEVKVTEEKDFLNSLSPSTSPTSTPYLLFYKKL
# Outline: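 Deubiquitinase activity followed as kinetic rhodamine fluorescence release from 150 nM Ub-Rho. 1 nM USP1/UAF1 with compound, after 15 min room-temperature preincubation, in HEPES pH 7.8 buffer containing TCEP, EDTA, BSA and Tween-20.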
# [3] = molecular target: DNA dC->dU-editing enzyme APOBEC-3G (Homo sapiens) (UniProt Q9HC16); experiment: qHTS for inhibitors of Vif-A3G interactions: Validation (AID 588379); also: 0% is about no effect
# Sequence of DNA dC->dU-editing enzyme APOBEC-3G (Homo sapiens) (Q9HC16 whole entry, looked up): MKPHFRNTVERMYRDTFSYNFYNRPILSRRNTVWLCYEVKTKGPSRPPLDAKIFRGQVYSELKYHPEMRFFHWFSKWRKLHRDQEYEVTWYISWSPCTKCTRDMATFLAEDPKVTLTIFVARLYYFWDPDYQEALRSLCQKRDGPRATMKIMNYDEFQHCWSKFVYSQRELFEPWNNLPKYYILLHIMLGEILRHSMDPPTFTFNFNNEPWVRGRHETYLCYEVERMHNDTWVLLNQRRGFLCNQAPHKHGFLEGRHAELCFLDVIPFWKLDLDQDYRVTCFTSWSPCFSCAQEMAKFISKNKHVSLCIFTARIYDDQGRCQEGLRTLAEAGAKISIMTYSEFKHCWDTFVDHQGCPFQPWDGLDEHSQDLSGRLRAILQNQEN
# Outline: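 Yellow fluorescence (Ex 488, Em 500-530) of Vif-coexpressing HeLa A3G-eYFP cells, scanned by Acumen cytometer, reports blocked A3G degradation. Cells plated at 700/well overnight at 37 deg C before compound addition, then a further overnight compound incubation at 37 deg C.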
# [4] = test system: Zika virus NS2B-NS3 protease; experiment: Primary screen GU AMC qHTS for Zika virus inhibitors (AID 1347154);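 also: 0% = no-inhibitor control and -100% = no-enzyme control; nearly all actives have a fitted effect of over 70% in size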
# Outline: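 Unlinked Zika NS2B hydrophilic domain–NS3 protease complex at 25 nM in 10 mM Tris-HCl pH 8.0, 0.01% Tween 20, with an AMC peptide substrate. Fluorescence change (340/450 nm) over 15 min at room temperature, normalized to controls, fitted to 4-parameter Hill.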
# [5] = molecular target: Cytochrome P450 1A2 (Homo sapiens) (UniProt P05177); experiment: p450-cyp1a2 (AID 410; calls by dose curve; also: potency is read from the fitted curve at half-maximal effect)
# Sequence of Cytochrome P450 1A2 (Homo sapiens) (P05177 whole entry, looked up): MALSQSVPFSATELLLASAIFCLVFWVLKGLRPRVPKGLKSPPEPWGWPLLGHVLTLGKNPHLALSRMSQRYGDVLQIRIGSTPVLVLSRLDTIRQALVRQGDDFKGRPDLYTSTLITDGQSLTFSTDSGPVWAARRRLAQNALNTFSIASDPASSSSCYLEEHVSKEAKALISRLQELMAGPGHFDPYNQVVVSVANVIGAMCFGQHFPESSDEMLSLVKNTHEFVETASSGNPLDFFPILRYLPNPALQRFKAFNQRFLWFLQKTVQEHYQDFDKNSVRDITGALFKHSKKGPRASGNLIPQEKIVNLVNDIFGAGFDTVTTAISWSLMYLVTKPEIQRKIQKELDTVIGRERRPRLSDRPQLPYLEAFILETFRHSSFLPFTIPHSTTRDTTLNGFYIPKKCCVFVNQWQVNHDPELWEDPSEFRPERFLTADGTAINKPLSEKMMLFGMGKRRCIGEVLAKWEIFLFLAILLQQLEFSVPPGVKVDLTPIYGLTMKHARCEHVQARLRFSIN
# Outline: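 20nM CYP1A2, 100uM Luciferin-ME (=Km), 100mM KPO4; cpd 10 min RT; +NADPH regen, 60 min RT; stop/detect 20 min; luminescence. Normalized to furafylline 57 uM = full inhibition.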
# [6] = molecular target: N-terminal Xaa-Pro-Lys N-methyltransferase 1 (Homo sapiens) (UniProt Q9BV86); experiment: Confirmatory qHTS for Inhibitors of N-terminal methyltransferase 1 (NTMT1): MTaseGlo Assay (AID 1645874);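 also: luminescence from SAH made as NTMT1 methylates SPKRIA peptide using SAM; 0% = DMSO control and -100% = no-enzyme control; nearly all actives have a fitted effect of over 65% in size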
# Sequence of N-terminal Xaa-Pro-Lys N-methyltransferase 1 (Homo sapiens) (Q9BV86 whole entry, looked up): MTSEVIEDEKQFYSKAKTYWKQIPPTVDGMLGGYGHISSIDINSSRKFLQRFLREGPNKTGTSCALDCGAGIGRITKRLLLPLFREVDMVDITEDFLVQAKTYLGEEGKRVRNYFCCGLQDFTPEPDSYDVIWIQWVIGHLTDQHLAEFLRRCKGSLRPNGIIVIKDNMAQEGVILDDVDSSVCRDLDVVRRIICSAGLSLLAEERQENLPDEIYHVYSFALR
# Outline: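 Enzyme mix (125 nM NTMT1, 100 uM SAM) + compound, 15 min RT; + 1 uM SPKRIA, 30 min RT, dark; MTase-Glo reagent 30 min, detection solution 30 min; luminescence. % inhibition vs no-enzyme/DMSO controls, 4-parameter Hill fit.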
# [7] = Primary qHTS for inhibitors of nuclear receptor binding SET domain protein 2 (NSD2) in an isogenic RCH-ACV NSD2 p.E1099K mutant (9B) (AID 1645876); also: potency is read from the fitted curve at half-maximal effect; nearly all actives have a fitted effect of over 70% in size
# [8] = Primary qHTS for inhibitors of nuclear receptor binding SET domain protein 2 (NSD2) in an RCH-ACV wild type WT cells (2C) (AID 1645877); also: potency is read from the fitted curve at half-maximal effect; nearly all actives have a fitted effect of over 70% in size
# [9] = molecular target: Glutathione peroxidase 1 (Homo sapiens) (UniProt P07203); experiment: Primary qHTS Assay for Inhibitors of Recombinant Selenoprotein Glutathione Peroxidase 1 (GPX1) (AID 1845191); also: % is scaled to controls: 0 for no effect and ±100 for the full control effect; nearly all actives have a fitted effect of over 65% in size
# Sequence of Glutathione peroxidase 1 (Homo sapiens) (P07203 whole entry, looked up): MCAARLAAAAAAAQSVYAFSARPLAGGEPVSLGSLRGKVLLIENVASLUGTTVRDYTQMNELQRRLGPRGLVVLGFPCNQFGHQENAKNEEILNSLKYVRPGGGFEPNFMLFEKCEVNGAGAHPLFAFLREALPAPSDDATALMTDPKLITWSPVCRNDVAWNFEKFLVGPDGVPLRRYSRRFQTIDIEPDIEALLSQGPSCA
# Outline: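 GR-coupled readout: NADPH consumption tracked by fluorescence, ex 340/em 450 nm, at t=0 and after 15 min at RT. Final mix 10 nM GPX1, 1 mM GSH, 0.5 mM CHP, 0.5 mM NADPH, 100 nM GR, 0.01% BSA, following 30 min enzyme–compound preincubation.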
# [10] = molecular target: Phospholipid hydroperoxide glutathione peroxidase GPX4 (Homo sapiens) (UniProt P36969); experiment: Primary qHTS Assay for Inhibitors of Recombinant Selenoprotein Glutathione Peroxidase 4 (GPX4) (AID 1845192); details: outcome: dose series up to 50 µM unless noted; also: % is scaled to controls: 0 for no effect and ±100 for the full control effect; nearly all actives have a fitted effect of over 65% in size
# Sequence of Phospholipid hydroperoxide glutathione peroxidase GPX4 (Homo sapiens) (P36969 whole entry, looked up): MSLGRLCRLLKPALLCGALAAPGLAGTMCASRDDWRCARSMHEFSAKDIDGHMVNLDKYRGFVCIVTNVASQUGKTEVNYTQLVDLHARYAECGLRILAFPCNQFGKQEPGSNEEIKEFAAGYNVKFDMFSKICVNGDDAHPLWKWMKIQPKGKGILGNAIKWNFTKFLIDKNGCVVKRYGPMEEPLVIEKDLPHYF
# Outline: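 Steps: GPX4 plus compound, 30 min RT; add GR/GSH/NADPH master mix; start with cumene hydroperoxide; read 340/450 nm fluorescence at 0 and 15 min. Finals were 200 nM GPX4, 1 mM GSH, 0.5 mM CHP, 0.5 mM NADPH, 100 nM GR.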
# [11] = qHTS drug screen for cell cycle checkpoint inhibitors in PARPi-resistant BRCA-mutant ovarian cancer cell lines. (AID 1963452; calls by dose curve); details: PEO1/OlaR viability, CellTiter-Glo luminescence, 96 h, stronger effect = lower value
# Outline: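 PEO1, PEO4 and PEO1/OlaR ovarian cancer cells, 600 per well, exposed 96 h at 37C to a dilution series. Viability read by CellTiter-Glo luminescence, normalized to DMSO and empty wells; activity summarized as Z-AUC.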
# [12] = molecular target: Glucocorticoid receptor (Homo sapiens) (UniProt P04150); experiment: GR-GFP Redistribution (AID 450;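 active = compounds whose dose series gives a full or clear partial fitted curve of increased nuclear translocation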; also: potency is read from the fitted curve at half-maximal effect); details: U2OS GR-GFP nuclear translocation, laser cytometry, 2 h
# Sequence of Glucocorticoid receptor (Homo sapiens) (P04150 whole entry, looked up, the tested form may be a part): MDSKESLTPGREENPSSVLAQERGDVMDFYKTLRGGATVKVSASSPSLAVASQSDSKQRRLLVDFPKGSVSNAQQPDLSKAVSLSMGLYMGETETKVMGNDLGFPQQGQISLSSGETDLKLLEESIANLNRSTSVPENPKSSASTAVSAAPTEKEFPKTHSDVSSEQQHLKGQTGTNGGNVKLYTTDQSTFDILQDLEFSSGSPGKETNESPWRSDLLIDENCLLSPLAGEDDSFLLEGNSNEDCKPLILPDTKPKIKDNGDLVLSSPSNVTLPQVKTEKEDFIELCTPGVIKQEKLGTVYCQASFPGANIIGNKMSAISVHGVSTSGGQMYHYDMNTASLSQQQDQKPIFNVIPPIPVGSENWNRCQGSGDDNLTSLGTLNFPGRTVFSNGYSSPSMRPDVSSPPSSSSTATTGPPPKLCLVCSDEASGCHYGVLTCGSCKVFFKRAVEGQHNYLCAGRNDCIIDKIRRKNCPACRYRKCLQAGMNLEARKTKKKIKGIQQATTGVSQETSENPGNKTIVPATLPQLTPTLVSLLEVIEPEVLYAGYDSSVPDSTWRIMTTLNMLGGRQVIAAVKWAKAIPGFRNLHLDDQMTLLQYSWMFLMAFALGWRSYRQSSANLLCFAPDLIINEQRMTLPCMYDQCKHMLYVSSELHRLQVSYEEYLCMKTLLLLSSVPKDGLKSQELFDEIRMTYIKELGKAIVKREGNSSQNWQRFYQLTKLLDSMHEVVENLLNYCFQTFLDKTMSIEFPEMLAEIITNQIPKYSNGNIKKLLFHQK
# [13] = molecular target: Glucocorticoid receptor (Homo sapiens) (UniProt P04150); experiment: GR-EFC Redistribution (AID 451; calls by dose curve; also: potency is read from the fitted curve at half-maximal effect); details: CHO-K1 GR-EFC translocation, beta-gal luminescence, 2 h
# Outline: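 CHO-K1 cells expressing nuclear EA and GR-ED fragments of b-gal; compounds titrated up to 46 uM final, 2 h at 37 C. GR nuclear translocation read as complemented b-gal luminescence after 1 h RT detection.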
# [14] = molecular target: Mitogen-activated protein kinase 10 (Mus musculus) (UniProt Q61831); experiment: JNK3 AlphaScreen Assay (AID 530; active = well fitted curve in either direction with a large enough effect, not every such curve was filed as active;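 also: kinase came from lysate of stimulated human HepG2 cells; signal reports phosphorylation of biotinylated GST-cJun 1-79 at Ser73 with 10 µM ATP; % is scaled to controls: 0 for no effect and ±100 for the full control effect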)
# Outline: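 HepG2 lysate (IL-1b/TNFa pre-activated) + biotin-GST-cJun 1-79 + anti-pSer73 cJun; cpd titration, 15 min RT; ATP 10 uM start; Tris pH 7.6, MgCl2, DTT, vanadate; beads in EDTA buffer; AlphaScreen.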
# [15] = molecular target: 3',5'-cyclic-AMP phosphodiesterase 4B (Homo sapiens) (UniProt Q07343); experiment: qHTS Assay for Inhibitors of PDE-IV (AID 607; active = well fitted activation curve with a large enough effect in the main read-out, with a control signal flat, not every such curve was filed as active; also: % of control where 0% means no effect)
# Sequence of 3',5'-cyclic-AMP phosphodiesterase 4B (Homo sapiens) (Q07343 whole entry, looked up): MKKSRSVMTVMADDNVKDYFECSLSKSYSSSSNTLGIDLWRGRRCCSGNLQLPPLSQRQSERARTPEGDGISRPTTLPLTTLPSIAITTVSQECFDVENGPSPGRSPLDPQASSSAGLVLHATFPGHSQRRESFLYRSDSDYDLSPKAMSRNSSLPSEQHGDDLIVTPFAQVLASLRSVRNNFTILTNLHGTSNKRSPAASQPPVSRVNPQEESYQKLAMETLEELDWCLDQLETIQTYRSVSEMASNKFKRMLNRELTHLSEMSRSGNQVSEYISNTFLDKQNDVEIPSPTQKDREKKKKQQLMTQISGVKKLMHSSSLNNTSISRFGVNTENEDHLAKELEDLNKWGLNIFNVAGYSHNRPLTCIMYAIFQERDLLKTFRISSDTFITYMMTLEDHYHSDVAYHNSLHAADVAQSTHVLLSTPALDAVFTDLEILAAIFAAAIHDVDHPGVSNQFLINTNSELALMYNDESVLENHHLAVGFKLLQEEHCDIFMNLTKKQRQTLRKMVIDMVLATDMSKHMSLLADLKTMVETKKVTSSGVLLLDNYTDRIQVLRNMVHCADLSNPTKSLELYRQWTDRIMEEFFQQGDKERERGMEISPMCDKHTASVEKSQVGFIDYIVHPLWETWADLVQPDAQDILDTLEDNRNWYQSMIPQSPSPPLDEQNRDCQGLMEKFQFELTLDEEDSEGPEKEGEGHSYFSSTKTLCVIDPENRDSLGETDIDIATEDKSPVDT
# Outline: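 The readout is membrane depolarisation from a cAMP-sensing CNG channel, detected with a potential dye at ex 535/em 590. Cells were HEK293-derived (endogenous PDE-IV) at 1000 cells/well, titrated up to 22.9 uM final.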
# [16] = measured here: cell count channel max response
# [17] = measured here: lipid channel max response
compound,measurement,setting,value
C[C@H](CCC(=O)O)[C@H]1CC[C@H]2[C@H]3C(CC[C@]12C)[C@@]1(C)CC[C@@H](O)C[C@H]1C[C@H]3O (some centres not stated),"activity change, negative = inhibition",[1],-7.53% (inactive)
same,max response,[1]; [16],14.2%
same,max response,[1]; [17],5.28%
same,Potency,[2],inactive
same,Potency,[3],inactive
same,Potency,[4],inactive
CN1[C@H](CC(=O)c2ccccc2)CCC[C@H]1C[C@H](O)c1ccccc1,Potency,[5],15.8 µM (active)
same,"activity change, negative = inhibition",[1],4.17% (inactive)
same,max response,[1]; [16],24.7%
same,max response,[1]; [17],29.8%
same,Potency,[2],inactive
same,Potency,[3],inactive
same,Potency,[4],inactive
CC(=O)C1CCC2C3CCC4=CC(=O)CCC4(C)C3CCC12C (configuration not stated),Potency,[4],inactive
same,Potency,[6],inactive
same,Potency,[7],20.9 µM (active)
same,Potency,[8],18.6 µM (active)
same,Potency,[9],inactive
same,Potency,[10],inactive
same,Z-AUC,[11],-0.653 (inactive)
same,Z-AUC,[11]; measured here: PEO1 parental Z-AUC,-0.604
same,Z-AUC,[11]; measured here: PEO4 Z-AUC,-0.267
c1ncc(CC2CCNCC2)[nH]1,Potency,[12],> 46 µM (inactive)
same,Potency,[13],> 46 µM (inactive)
same,Potency,[14],inactive
same,Potency,[15],inactive
same,"activity change, negative = inhibition",[1],0.0288% (inactive)
same,max response,[1]; [16],-18.2%
same,max response,[1]; [17],-15.8%
same,Potency,[2],inactive
same,Potency,[3],inactive
same,Potency,[4],inactive
